# Hit rate of the full screen: of about 17,000 compounds, about 220 (1.3%) were called active.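 The calls were made as follows: active = spot fluorescence over background significantly raised, with a chance value under 7% in all four replicate spots of the compound; inactive = the rest.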 This excerpt belongs to a sample that is enriched for actives.
# Target: Nuclear factor NF-kappa-B p105 subunit (Homo sapiens) (UniProt P19838)
# Assay: binders of NF-kB p50 subunit, primary screen, biochemical, small molecule microarray, anti-His fluorescence (AID 624139);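 also: probe protein is his-tagged human p50 processed subunit at 1 µg/ml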
# Conditions: anti-His fluorescence binding
# Sequence of Nuclear factor NF-kappa-B p105 subunit (Homo sapiens) (P19838 1-433 limits assumed): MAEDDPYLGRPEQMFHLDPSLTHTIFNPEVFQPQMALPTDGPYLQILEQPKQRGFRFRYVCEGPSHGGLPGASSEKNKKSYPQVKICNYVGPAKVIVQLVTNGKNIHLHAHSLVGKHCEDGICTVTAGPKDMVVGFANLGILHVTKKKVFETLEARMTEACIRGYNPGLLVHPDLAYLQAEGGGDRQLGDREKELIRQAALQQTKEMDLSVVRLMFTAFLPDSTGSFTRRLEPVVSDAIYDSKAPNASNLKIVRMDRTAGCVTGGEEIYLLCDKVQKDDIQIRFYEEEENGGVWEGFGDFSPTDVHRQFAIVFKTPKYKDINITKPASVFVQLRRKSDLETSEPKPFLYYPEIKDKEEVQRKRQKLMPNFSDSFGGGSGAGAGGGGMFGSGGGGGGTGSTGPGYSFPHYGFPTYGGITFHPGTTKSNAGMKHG
row,Compound,outcome
1,O=C1C(=O)N(CCn2c3ccccc3c3nc4ccccc4nc32)c2ccccc21,inactive
2,C[C@@H]1CN([C@H](C)CO)C(=O)c2cc(NS(=O)(=O)c3cccs3)ccc2O[C@@H](C)CCCCO[C@@H]1CN(C)S(=O)(=O)c1cccs1,inactive
3,C[C@H]1CN([C@@H](C)CO)C(=O)c2cccc(NC(=O)Nc3ccc(C(F)(F)F)cc3)c2O[C@H]1CN(C)C(=O)NC1CCCCC1,active
4,OC(COc1ccc2ccccc2c1)Cn1cncn1 (stereo not drawn),inactive
5,C[C@@H]1CCCCO[C@@H](CN(C)C(=O)Nc2ccc(F)cc2)[C@H](C)CN([C@@H](C)CO)C(=O)c2cc(NS(=O)(=O)c3ccccc3)ccc2O1,inactive
6,CNC[C@@H]1Oc2c(NC(=O)C3CCOCC3)cccc2C(=O)N([C@@H](C)CO)C[C@H]1C,inactive
7,C[C@@H]1CN([C@H](C)CO)C(=O)c2cc(NC(=O)C3CC3)ccc2O[C@@H]1CN(C)C,inactive
8,C[C@H](CO)N1C[C@H](C)[C@@H](CN(C)Cc2ccc3c(c2)OCO3)Oc2ccc(NC(=O)Nc3ccc(F)cc3)cc2C1=O,inactive
9,C[C@H]1CN([C@@H](C)CO)C(=O)CCCn2cc(nn2)CO[C@@H]1CN(C)S(=O)(=O)c1ccc(-n2cccn2)cc1,inactive
10,C[C@@H]1CCCCO[C@@H](CN(C)C)[C@@H](C)CN([C@H](C)CO)C(=O)c2cc(N(C)C)ccc2O1,inactive
11,CCCCc1nn(-c2ccccc2C(F)(F)F)c(=O)n1Cc1ccc(-c2ccccc2S(=O)(=O)NC(=O)c2sccc2C)cc1,active
12,O=C1O[C@@H](c2ccccc2)[C@@H](c2ccccc2)N2[C@@H](c3ccc(OCCO)cc3)[C@]3(C(=O)Nc4ccc(C#CCCO)cc43)[C@@H](C(=O)O)[C@H]12,inactive
13,C[C@H](CO)N1C[C@H](C)[C@@H](CN(C)C(=O)Nc2cccc3ccccc23)OCCCC[C@H](C)Oc2ccc(N(C)C)cc2C1=O,active
14,COc1ccc(S(=O)(=O)Nc2cccc3c2O[C@@H](CN(C)S(=O)(=O)c2ccc(F)cc2)[C@H](C)CN([C@H](C)CO)C3=O)cc1,inactive
15,COc1cc(C)c(C(=O)Oc2cc(C)c(C(=O)Oc3cc(C)c(C(=O)NC(C)C(=O)O)c(O)c3)c(O[C@@H]3O[C@H](CO)[C@@H](O)[C@H](O)[C@H]3OC(C)=O)c2)c(OC)c1 (stereo partly drawn),inactive
16,C[C@@H]1CN([C@@H](C)CO)C(=O)c2cc(NS(=O)(=O)c3cn(C)cn3)ccc2O[C@@H](C)CCCCO[C@H]1CN(C)S(=O)(=O)c1cn(C)cn1,inactive
17,C[C@@H]1CN([C@H](C)CO)C(=O)c2cccc(NS(=O)(=O)c3cn(C)cn3)c2O[C@H]1CN(C)S(=O)(=O)c1ccc(Cl)cc1,inactive
18,C[C@H]1CCCCO[C@H](CN(C)C(=O)CCC(F)(F)F)[C@@H](C)CN([C@@H](C)CO)C(=O)c2cc(NC(=O)Cc3ccccc3)ccc2O1,inactive
19,C=CCn1c(=O)c(C(=O)NCc2ccccn2)c(O)c2ccccc21,inactive
20,C[C@H]1CN([C@@H](C)CO)C(=O)c2cc(NC(=O)Nc3cccc4ccccc34)ccc2O[C@@H]1CN(C)C,inactive
21,C[C@@H]1CN([C@H](C)CO)C(=O)c2cccc(NC(=O)Nc3ccccc3)c2O[C@@H]1CN(C)C(=O)NC1CCCCC1,inactive
22,O=C1O[C@H](c2ccccc2)[C@H](c2ccccc2)N2[C@H]1[C@@H](C(=O)N1CCN(c3ncccn3)CC1)[C@]1(C(=O)Nc3ccccc31)[C@H]2c1ccc(OCCO)cc1,inactive
23,C[C@@H]1CCCCO[C@@H](CN(C)S(=O)(=O)c2ccccc2)[C@@H](C)CN([C@@H](C)CO)C(=O)c2cc(NS(=O)(=O)c3cn(C)cn3)ccc2O1,inactive

row,Compound,outcome
1,C#Cc1ccc([C@H]2C=C(C(=O)O)O[C@@H](OCC)[C@@H]2CCCO)cc1,inactive
2,COc1ccc(C#Cc2ccc3c(c2)[C@]2(C(=O)N3)[C@H](c3ccccc3OCCO)N3[C@H](c4ccccc4)[C@H](c4ccccc4)OC(=O)[C@H]3[C@@H]2C(=O)N2CCCCCCC2)cc1,active
3,Cc1noc(C)c1NC(=O)Nc1ccc2c(c1)CC(=O)N([C@@H](C)CO)C[C@H](C)[C@@H](CN(C)C(=O)Nc1ccc3c(c1)OCO3)O2,inactive
4,C[C@@H]1CCCCO[C@@H](CN(C)C(=O)Nc2ccccc2)[C@@H](C)CN([C@H](C)CO)C(=O)c2cc(NC(=O)Nc3ccc(F)cc3)ccc2O1,inactive
5,Cc1ccc(N(C(C)C(=O)Nc2ccc(Br)cc2F)S(C)(=O)=O)cc1C (stereo not drawn),inactive
6,Cc1noc(C)c1S(=O)(=O)Nc1ccc2c(c1)C(=O)N([C@H](C)CO)C[C@@H](C)[C@H](CN(C)C(=O)NC(C)C)OCCCC[C@@H](C)O2,inactive
7,Cc1cc(C(=O)Nc2cccc3c2O[C@H](CN(C)C(=O)Nc2ccccc2)[C@@H](C)CN([C@H](C)CO)C3=O)n(C)n1,inactive
8,CC(C)NC(=O)N(C)C[C@H]1OCCCC[C@H](C)Oc2ccc(NC(=O)CCCN(C)C)cc2C(=O)N([C@@H](C)CO)C[C@H]1C,inactive
9,C[C@@H]1CCCCO[C@H](CN(C)C)[C@H](C)CN([C@@H](C)CO)C(=O)c2cc(NC(=O)Cc3ccccc3)ccc2O1,inactive
10,CC(C)NC(=O)Nc1ccc2c(c1)CC(=O)N([C@@H](C)CO)C[C@@H](C)[C@H](CN(C)Cc1ccc(C(F)(F)F)cc1)O2,inactive
11,C[C@@H]1CCCCO[C@H](CN(C)S(=O)(=O)c2cccs2)[C@@H](C)CN([C@@H](C)CO)C(=O)c2cc(NC(=O)Nc3ccc4c(c3)OCO4)ccc2O1,inactive
12,COc1ccc(S(=O)(=O)N(C)C[C@@H]2Oc3ccc(NS(=O)(=O)c4ccc(Cl)cc4)cc3C(=O)N([C@H](C)CO)C[C@H]2C)cc1,inactive
13,O=C(Cn1c(-c2ccccn2)nc2ccccc21)NCCN1CCOCC1,inactive
14,Cc1noc(C)c1NC(=O)Nc1ccc2c(c1)C(=O)N([C@H](C)CO)C[C@H](C)[C@H](CN(C)C(=O)C1CCCCC1)OCCCC[C@@H](C)O2,inactive
15,C[C@@H]1CN([C@H](C)CO)C(=O)c2cc(NC(=O)CCCN(C)C)ccc2O[C@H]1CN(C)Cc1ccc(C(=O)O)cc1,inactive
16,C[C@H]1CCCCO[C@@H](CN(C)Cc2ccncc2)[C@@H](C)CN([C@@H](C)CO)C(=O)c2cc(NC(=O)Nc3ccc(F)cc3)ccc2O1,inactive
17,C[C@H]1CCCCO[C@H](CN(C)C)[C@@H](C)CN([C@@H](C)CO)C(=O)c2cc(NC(=O)CCCN(C)C)ccc2O1,inactive
18,CN(C)Cc1c(O)ccc2occ(C(O)c3ccccc3)c12 (stereo not drawn),inactive
19,C[C@@H]1CN([C@@H](C)CO)C(=O)CCCn2cc(nn2)CO[C@H]1CN(C)S(=O)(=O)c1ccc(-n2cccn2)cc1,inactive
20,COc1cc(/C(C)=C/C(C)=C\C(=O)O)oc(=O)c1C,inactive
21,COc1cccc(OC)c1C(=O)NC(=S)NCc1ccco1,inactive
22,C[C@H](CO)N1C[C@H](C)[C@H](CN(C)C(=O)NC2CCCCC2)Oc2ccc(NC(=O)c3ccncc3)cc2CC1=O,inactive
23,C[C@H](CO)N1C[C@H](C)[C@@H](CN(C)C(=O)Nc2cccc3ccccc23)Oc2c(NS(=O)(=O)c3ccccc3)cccc2C1=O,inactive

row,Compound,outcome
1,C[C@@H]1CCCCO[C@@H](CN(C)C(=O)Nc2ccccc2)[C@@H](C)CN([C@@H](C)CO)C(=O)c2cc(N(C)C)ccc2O1,inactive
2,O=C1O[C@@H](c2ccccc2)[C@@H](c2ccccc2)N2[C@@H](c3ccccc3OCCO)[C@]3(C(=O)Nc4ccc(C#CC5(O)CCCCCC5)cc43)[C@@H](C(=O)N3CCCCCCC3)[C@H]12,inactive
3,C[C@@H]1CN([C@@H](C)CO)C(=O)c2cc(NS(C)(=O)=O)ccc2O[C@@H](C)CCCCO[C@@H]1CN(C)S(=O)(=O)c1cn(C)cn1,inactive
4,O=C1CC(C(=O)Nc2cccc(C(=O)O)c2)C(c2ccccc2)O1 (stereo not drawn),inactive
5,Cc1ccc(S(=O)(=O)N(C)CC(=O)Nc2cccc(C(F)(F)F)c2)cc1,inactive
6,C[C@@H]1CN([C@H](C)CO)C(=O)Cc2cc(NC(=O)C3CC3)ccc2O[C@H]1CN(C)Cc1ccc2c(c1)OCO2,inactive
7,C[C@@H]1CN([C@H](C)CO)C(=O)c2cc(N(C)C)ccc2O[C@@H](C)CCCCO[C@@H]1CN(C)C(=O)CCCN(C)C,inactive
8,COc1ccc(CN(C)C[C@H]2Oc3ccc(NC(=O)CCN4CCOCC4)cc3C(=O)N([C@@H](C)CO)C[C@H]2C)cc1,inactive
9,C[C@@H]1CN([C@@H](C)CO)C(=O)Cc2cc(NC(=O)CCC(F)(F)F)ccc2O[C@@H]1CN(C)C(=O)Nc1cccc2ccccc12,inactive
10,COc1ccc(C#Cc2ccc3c(c2)[C@]2(C(=O)N3)[C@H](C(=O)N3CCc4cc(OC)c(OC)cc4C3)[C@H]3C(=O)O[C@H](c4ccccc4)[C@H](c4ccccc4)N3[C@@H]2c2ccc(O)cc2)cc1,active
11,Cc1cc(O)c2c(c1)C(=O)OC2c1c(O)cccc1O (stereo not drawn),inactive
12,C=CC[C@]1(C(=O)NCC(O)CO)N=C(c2ccc(OCCCO)cc2)O[C@H]1c1ccccc1 (stereo partly drawn),inactive
13,O=c1[nH]c(CSCCO)nc2c1C1(CCCCC1)Cc1ccccc1-2,inactive
14,C[C@H](CO)N1C[C@H](C)[C@@H](CN(C)S(=O)(=O)c2cn(C)cn2)Oc2c(NC(=O)C3CC3)cccc2C1=O,inactive
15,CC(C)NC(=O)Nc1cccc2c1O[C@H](CN(C)Cc1ccccc1)[C@H](C)CN([C@H](C)CO)C2=O,inactive
16,COC(=O)c1c(NC(=O)c2cc(-c3ccccn3)nc3c(C)cc(C)cc23)sc(C)c1C,inactive
17,COc1ccccc1NC(=O)c1ccc(OCC(=O)O)cc1,inactive
18,C[C@@H]1CCCCO[C@H](CN(C)C(=O)NC2CCCCC2)[C@H](C)CN([C@@H](C)CO)C(=O)c2cc(NC(=O)C3CCCCC3)ccc2O1,active
19,COc1cc(/C=C/C(=O)NCCc2ccc(O)cc2)ccc1O,inactive
20,C[C@H]1CN([C@@H](C)CO)C(=O)c2cc(NC(=O)NC3CCCCC3)ccc2O[C@@H]1CN(C)S(=O)(=O)c1cccs1,inactive
21,C[C@H](CO)N1C[C@H](C)[C@@H](CN(C)C)Oc2ccc(N(C)C)cc2C1=O,inactive
22,NC(=O)CSc1nnc(-c2ccccc2F)n1-c1ccccc1,inactive

# Reference: PubChem BioAssay AID624139 (Broad Institute, 2012)
